Test results reported in PubChem BioAssay (EPA / NIEHS).
“And” between values parts separate entries of the source, which are not always exact repeats. Equal values may be shown once. Where a structure was tested more than once in an assay, its records may differ in their call. The source made the active and inactive calls. The calls were made as follows: active = hit-call score of the fitted dose curve at least 0.9, where 1 is the maximum; inactive = score below 0.9.

Columns and labels:
[1] = ATG_PBREM_CIS: Attagene CIS-FACTORIAL HepG2 Assay for human Phenobarbital-responsive Enhancer Module (PBREM) (AID 2282955); settings: HepG2 PBREM cis-reporter, Attagene multiplexed transcription; actives raise or lower the signal
Outline: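 HepG2 cells transiently transfected with multiple cis-regulated reporter transcription units; endogenous factor activity at the PBREM element measured as reporter mRNA 24 h after dosing, via RT-PCR and capillary electrophoresis of fluorescent fragments; bidirectional fitting versus DMSO.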

[2] = molecular target: Paired box protein Pax-6 (Homo sapiens) (UniProt P26367); assay: ATG_Pax6_CIS: Attagene CIS-FACTORIAL HepG2 Assay for human Paired Box 6 (PAX6) (AID 2282956); settings: HepG2 CIS-FACTORIAL PAX6 reporter transcription, RNA readout; actives raise or lower the signal
Sequence of Paired box protein Pax-6 (Homo sapiens) (P26367 whole entry, looked up): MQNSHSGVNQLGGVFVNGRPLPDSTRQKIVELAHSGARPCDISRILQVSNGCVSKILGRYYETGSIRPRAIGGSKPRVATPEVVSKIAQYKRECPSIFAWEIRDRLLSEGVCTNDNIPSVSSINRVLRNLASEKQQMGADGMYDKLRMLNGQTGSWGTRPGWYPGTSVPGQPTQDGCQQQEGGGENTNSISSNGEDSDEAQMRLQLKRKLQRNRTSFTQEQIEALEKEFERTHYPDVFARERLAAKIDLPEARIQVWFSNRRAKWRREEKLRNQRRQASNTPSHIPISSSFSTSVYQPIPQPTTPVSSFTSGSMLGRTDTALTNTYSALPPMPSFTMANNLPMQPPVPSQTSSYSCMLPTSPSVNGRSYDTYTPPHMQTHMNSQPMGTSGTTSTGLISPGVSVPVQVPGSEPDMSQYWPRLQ
Outline: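 Read-out is reporter transcript level, measured by RT-PCR with fluorescent primer extension and capillary electrophoresis after 24 h dosing of transfected HepG2 cells. Activity in either direction fitted relative to DMSO control.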

[3] = ATG_PXRE_CIS: Attagene CIS-FACTORIAL HepG2 Assay for human Pregnane X Receptor Element (PXRE) (AID 2282957); settings: HepG2 Attagene CIS-FACTORIAL PXRE reporter, mRNA; actives raise or lower the signal
Outline: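 Read-out: fluorescence of reporter-specific RT-PCR products resolved by capillary electrophoresis, fitted bidirectionally relative to DMSO. Human HepG2 liver cells carried transfected cis-promoter reporter units and were exposed to chemicals for 24 h.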

[4] = ATG_RORE_CIS: Attagene CIS-FACTORIAL HepG2 Assay for human RAR-related Orphan Receptor Element (RORE) (AID 2282959); settings: HepG2 Attagene cis-factorial RORE reporter, mRNA; actives raise or lower the signal
Outline: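 HepG2 cells transiently transfected with multiple cis-element reporter transcription units, exposed to chemical for 24 h. Reporter mRNA quantified by RT-PCR, 6-FAM primer-extension labeling, HpaI digestion and capillary electrophoresis; bidirectional fit versus DMSO baseline.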

[5] = ATG_Sox_CIS: Attagene CIS-FACTORIAL HepG2 Assay for human SRY-box transcription factor (SOX) (AID 2282960); settings: HepG2 Attagene cis-factorial SOX reporter, mRNA; actives raise or lower the signal
Outline: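 HepG2 cells transiently transfected with cis-element-driven multiple reporter transcription units, dosed 24 h; reporter mRNA measured by RT-PCR, FAM labelling, HpaI digestion and capillary electrophoresis. Bidirectional fit versus DMSO baseline.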

[6] = molecular target: Transcription factor Sp1 (Homo sapiens) (UniProt P08047); assay: ATG_Sp1_CIS: Attagene CIS-FACTORIAL HepG2 Assay for human Specificity Protein 1 (Sp1) (AID 2282961); settings: HepG2 Sp1 cis-reporter transcription, actives raise or lower the signal
Sequence of Transcription factor Sp1 (Homo sapiens) (P08047 whole entry, looked up): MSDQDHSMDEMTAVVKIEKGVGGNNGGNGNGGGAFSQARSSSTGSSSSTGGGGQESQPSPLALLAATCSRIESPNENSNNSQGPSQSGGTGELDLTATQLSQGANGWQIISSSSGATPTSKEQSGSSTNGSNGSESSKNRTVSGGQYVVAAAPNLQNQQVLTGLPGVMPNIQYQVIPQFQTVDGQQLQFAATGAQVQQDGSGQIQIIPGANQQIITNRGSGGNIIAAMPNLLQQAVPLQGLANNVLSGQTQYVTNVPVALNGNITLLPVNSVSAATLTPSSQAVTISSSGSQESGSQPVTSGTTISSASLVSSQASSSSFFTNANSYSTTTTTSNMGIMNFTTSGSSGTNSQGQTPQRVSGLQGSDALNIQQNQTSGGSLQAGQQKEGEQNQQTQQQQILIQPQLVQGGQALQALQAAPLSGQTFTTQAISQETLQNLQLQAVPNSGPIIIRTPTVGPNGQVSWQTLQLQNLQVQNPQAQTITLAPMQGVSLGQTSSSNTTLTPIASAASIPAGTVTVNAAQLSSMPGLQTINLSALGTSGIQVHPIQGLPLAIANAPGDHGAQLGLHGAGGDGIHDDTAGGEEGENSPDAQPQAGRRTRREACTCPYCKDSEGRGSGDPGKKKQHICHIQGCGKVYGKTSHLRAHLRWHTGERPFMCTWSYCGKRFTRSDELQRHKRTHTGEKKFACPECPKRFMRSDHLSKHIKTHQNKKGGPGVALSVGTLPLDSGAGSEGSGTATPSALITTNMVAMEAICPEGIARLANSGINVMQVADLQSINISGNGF
Outline: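 HepG2 cells transiently transfected with multiple reporter transcription units driven by cis-regulatory elements; Sp1-responsive reporter mRNA measured 24 h after dosing by RT-PCR and capillary electrophoresis fluorescence, fitted bidirectionally against DMSO baseline.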

[7] = ATG_SREBP_CIS: Attagene CIS-FACTORIAL HepG2 Assay for human Sterol Regulatory Element Binding (SREBP) (AID 2282962); settings: HepG2 Attagene cis-factorial SREBP reporter, mRNA; actives raise or lower the signal
Outline: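 Endogenous SREBP activity read as cis-element-driven reporter transcript in transiently transfected HepG2, 24 h post-dosing; quantified via RT-PCR plus capillary electrophoresis of fluorescent fragments. Gain or loss of signal fitted relative to DMSO baseline.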

[8] = molecular target: Signal transducer and activator of transcription 3 (Homo sapiens) (UniProt P40763); assay: ATG_STAT3_CIS: Attagene CIS-FACTORIAL HepG2 Assay for human Signal Transducer and Activator of Transcription 3 (STAT3) (AID 2282963); settings: HepG2, Attagene cis-factorial STAT3 reporter transcription; actives raise or lower the signal
Sequence of Signal transducer and activator of transcription 3 (Homo sapiens) (P40763 whole entry, looked up, the tested form may be a part): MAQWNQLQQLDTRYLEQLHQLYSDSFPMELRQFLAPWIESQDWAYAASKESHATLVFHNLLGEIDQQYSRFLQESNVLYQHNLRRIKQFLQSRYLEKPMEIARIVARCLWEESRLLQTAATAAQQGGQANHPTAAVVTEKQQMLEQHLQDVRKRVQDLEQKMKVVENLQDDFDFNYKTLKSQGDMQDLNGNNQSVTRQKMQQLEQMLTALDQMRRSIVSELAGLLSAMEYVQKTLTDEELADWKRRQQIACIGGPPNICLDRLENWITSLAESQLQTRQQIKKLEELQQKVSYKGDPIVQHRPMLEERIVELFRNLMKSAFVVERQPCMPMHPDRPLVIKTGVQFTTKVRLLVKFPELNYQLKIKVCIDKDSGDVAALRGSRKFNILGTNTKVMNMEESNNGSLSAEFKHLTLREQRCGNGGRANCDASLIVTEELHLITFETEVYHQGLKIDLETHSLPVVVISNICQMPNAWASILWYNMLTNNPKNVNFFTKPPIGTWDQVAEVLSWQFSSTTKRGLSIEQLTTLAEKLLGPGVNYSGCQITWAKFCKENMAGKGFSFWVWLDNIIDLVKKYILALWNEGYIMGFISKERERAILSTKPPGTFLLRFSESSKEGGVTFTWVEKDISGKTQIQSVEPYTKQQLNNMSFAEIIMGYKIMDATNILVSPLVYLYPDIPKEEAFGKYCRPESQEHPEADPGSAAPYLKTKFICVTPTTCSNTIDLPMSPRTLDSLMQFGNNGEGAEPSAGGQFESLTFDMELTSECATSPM
Outline: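 Readout: fluorescent reporter mRNA fragments resolved by capillary electrophoresis. Setup: HepG2 transfected with MRTUs reporting endogenous transcription-factor activity, dosed 24 h. Gain or loss of signal fitted bidirectionally against DMSO control.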

[9] = ATG_TA_CIS: Attagene CIS-FACTORIAL HepG2 Assay for human TA Basal Promoter (AID 2282964); settings: HepG2 Attagene CIS-factorial TA basal promoter reporter; actives raise or lower the signal
Outline: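 Transient MRTU transfection of HepG2 preceded 24 h compound exposure. Reporter mRNA levels were then read by RT-PCR with capillary electrophoresis, and this background-control endpoint was fitted bidirectionally to DMSO.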

[10] = ATG_PPRE_CIS: Attagene CIS-FACTORIAL HepG2 Assay for human Peroxisome Proliferator-activated Response Element (PPRE) (AID 2282958); settings: HepG2 PPRE cis-element reporter, Attagene transcription factor profiling; actives raise or lower the signal
Outline: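 HepG2 cells transiently transfected with multiplexed cis-element reporter units measure endogenous transcription factor activity. After 24 h compound exposure, reporter mRNA is quantified by RT-PCR, 6-FAM labeling, HpaI digestion and capillary electrophoresis; bidirectional fits are made against DMSO baseline.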

SMILES	AC50 [1]	outcome [1]	outcome [2]	AC50 [3]	outcome [4]	outcome [5]	outcome [6]	outcome [7]	outcome [8]	outcome [9]	outcome [3]	AC50 [2]	AC50 [4]	AC50 [5]	AC50 [6]	AC50 [8]	AC50 [9]	AC50 [7]	outcome [10]
CCCN(CCC)c1c([N+](=O)[O-])cc(S(N)(=O)=O)cc1[N+](=O)[O-]	2.2 µM (active)	inactive	inactive	302 nM (active) and 134 nM (active) and 567 nM (active)	inactive	inactive	inactive	inactive	inactive	inactive	–	–	–	–	–	–	–	–	–
CCCCNC(=O)n1c(NC(=O)OC)nc2ccccc21	–	inactive	inactive	–	inactive	inactive	inactive	inactive	inactive	inactive	inactive	–	–	–	–	–	–	–	–
COC(=O)C=C(C)OP(=O)(OC)OC	–	inactive	inactive	–	inactive	inactive	inactive	inactive	inactive	inactive	inactive	–	–	–	–	–	–	–	–
CCCCNC(=O)OCC#CI	25.9 µM (active)	inactive	inactive	48.6 µM (active) and 1.56 µM (active) and 1.73 µM (active)	inactive	inactive	inactive	inactive	inactive	inactive	–	32.7 µM (active)	27.3 µM (active)	26.5 µM (active)	31.9 µM (active)	60.2 µM (active)	27.7 µM (active)	–	–
COc1cnc(OC)n2nc(NS(=O)(=O)c3c(OCC(F)F)cccc3C(F)(F)F)nc12	–	inactive	inactive	22 µM (active) and 16.4 µM (active)	inactive	inactive	inactive	inactive	inactive	inactive	–	–	–	–	–	–	–	–	–
COP(N)(=O)SC (centres undefined)	–	inactive	inactive	–	inactive	inactive	inactive	inactive	inactive	inactive	inactive	–	–	–	–	–	–	–	–
CO/C=C(/C(=O)OC)c1ccccc1Oc1cc(Oc2ccccc2C#N)ncn1	–	inactive	inactive	526 nM (active) [middle of 6 runs]	inactive	inactive	inactive	inactive	inactive	inactive	–	–	–	–	–	–	–	32.4 µM (active) [middle of 4 runs]	–
Fc1ccc(Oc2ccnc3cc(Cl)cc(Cl)c23)cc1	–	inactive	inactive	–	inactive	inactive	inactive	inactive	inactive	inactive	inactive	–	–	–	–	–	–	–	–
CCCCOC(=O)c1ccccc1C(=O)OCCCC	27.5 µM (active) and 67 µM (active) and 50 µM (active)	inactive	inactive	27.4 µM (active) [middle of 5 runs]	inactive	inactive	inactive	inactive	inactive	inactive	–	–	29 µM (active) and 50 µM (active)	–	–	–	39.8 µM (active)	75.8 µM (active)	–
CON(C)C(=O)Nc1ccc(Cl)c(Cl)c1	31.9 µM (active) and 27.2 µM (active)	inactive	inactive	26.7 µM (active) [middle of 4 runs]	inactive	inactive	inactive	inactive	inactive	inactive	–	–	–	–	–	–	–	–	–
COc1ccc(C(c2ccc(OC)cc2)C(Cl)(Cl)Cl)cc1	–	inactive	inactive	4.17 µM (active) [middle of 4 runs]	inactive	inactive	inactive	inactive	inactive	inactive	inactive	–	–	–	24.4 µM (active) and 38.1 µM (active)	–	–	–	–
CCOC(=O)CC(SP(=S)(OC)OC)C(=O)OCC (centres undefined)	–	inactive	inactive	2.27 µM (active) and 12.2 µM (active)	inactive	inactive	inactive	inactive	inactive	inactive	–	100 µM (active)	150 µM (active)	–	–	–	–	–	–
COc1nc(NC(C)C)nc(NC(C)C)n1	–	inactive	inactive	18.6 µM (active)	inactive	inactive	inactive	inactive	inactive	inactive	inactive	–	30.5 µM (active)	–	–	–	–	–	–
COc1nc(C)nc(NC(=O)NS(=O)(=O)c2ccccc2Cl)n1	–	inactive	inactive	31.3 µM (active)	inactive	inactive	inactive	inactive	inactive	inactive	inactive	–	–	–	–	–	–	–	–
CNC(=S)S	–	inactive	inactive	80 µM (active)	–	inactive	inactive	inactive	inactive	inactive	inactive	–	–	–	–	–	–	–	–
CC(C)C1(C)N=C(c2nc3ccccc3cc2C(=O)O)NC1=O (centres undefined)	–	inactive	inactive	11.1 µM (active)	inactive	inactive	inactive	inactive	inactive	inactive	–	–	–	–	–	–	–	–	–
COc1nc(C)nc(NC(=O)NS(=O)(=O)c2ccccc2CCC(F)(F)F)n1	–	inactive	inactive	18.9 µM (active) and 50 µM (active) and 33.4 µM (active)	inactive	inactive	inactive	inactive	inactive	inactive	–	–	–	–	–	–	–	–	inactive

SMILES	AC50 [1]	outcome [1]	outcome [2]	AC50 [3]	outcome [4]	outcome [5]	outcome [6]	outcome [7]	outcome [8]	outcome [9]	outcome [3]	AC50 [2]	AC50 [4]	AC50 [5]	AC50 [6]	AC50 [8]	AC50 [9]	AC50 [7]	outcome [10]
CN(C)C(=S)SSC(=S)N(C)C	–	inactive	inactive	–	inactive	inactive	inactive	inactive	inactive	inactive	inactive	–	–	–	–	–	–	–	–
OC(c1ccc(Cl)cc1)(c1cncnc1)c1ccccc1Cl (centres undefined)	–	inactive	inactive	2.17 µM (active)	inactive	inactive	inactive	inactive	inactive	inactive	inactive	–	–	–	12.6 µM (active)	–	–	–	–
CCCC1COC(Cn2cncn2)(c2ccc(Cl)cc2Cl)O1 (centres undefined)	50 µM (active)	inactive	inactive	4.09 µM (active) and 85 µM (active)	inactive	inactive	inactive	inactive	inactive	inactive	–	–	–	–	–	–	50 µM (active)	15.9 µM (active)	–
N#Cc1nn(-c2c(Cl)cc(C(F)(F)F)cc2Cl)c(N)c1S(=O)C(F)(F)F (centres undefined)	19.4 µM (active)	inactive	inactive	2.37 µM (active) and 44.9 µM (active)	inactive	inactive	inactive	inactive	inactive	inactive	–	48.4 µM (active)	–	–	–	–	–	–	–
Oc1ccccc1-c1ccccc1	–	inactive	inactive	13.5 µM (active) and 3.11 µM (active)	–	inactive	inactive	inactive	inactive	inactive	–	57.7 µM (active)	–	46 µM (active)	50 µM (active)	–	–	150 µM (active)	–
CS/C(C)=N/OC(=O)N(C)SN(C)C(=O)O/N=C(\C)SC	–	inactive	inactive	–	inactive	inactive	inactive	inactive	inactive	inactive	inactive	–	–	–	–	–	–	–	–
CCOc1cc(Oc2ccc(C(F)(F)F)cc2Cl)ccc1[N+](=O)[O-]	–	inactive	inactive	8.64 µM (active)	–	inactive	inactive	inactive	inactive	inactive	–	–	29.8 µM (active)	–	–	–	–	–	–
CCNc1nc(Cl)nc(NCC)n1	–	inactive	inactive	32.7 µM (active)	inactive	inactive	inactive	inactive	inactive	inactive	–	–	–	–	–	–	–	–	–
C=CCC1=C(C)C(OC(=O)C2C(C=C(C)C)C2(C)C)CC1=O (centres undefined)	–	inactive	inactive	566 nM (active) [middle of 6 runs]	inactive	inactive	inactive	inactive	inactive	inactive	–	64.5 µM (active) [middle of 4 runs]	27.2 µM (active) [middle of 4 runs]	90.4 µM (active) and 105 µM (active)	54.2 µM (active) [middle of 5 runs]	–	30.9 µM (active) and 52.5 µM (active) and 74.7 µM (active)	–	–
CC1COC(Cn2cncn2)(c2ccc(Oc3ccc(Cl)cc3)cc2Cl)O1 (centres undefined)	–	–	inactive	2 µM (active)	–	inactive	inactive	–	inactive	inactive	–	–	–	–	–	–	–	1.97 µM (active)	–
O=C(Nc1ccccc1)Nc1ccnc(Cl)c1	–	–	inactive	–	–	–	–	–	inactive	inactive	inactive	–	67.2 µM (active)	11.9 µM (active)	24.9 µM (active)	–	–	13.1 µM (active)	–
COP(=S)(OC)Oc1nc(Cl)c(Cl)cc1Cl	–	inactive	inactive	13.7 µM (active)	inactive	inactive	inactive	–	inactive	inactive	–	–	–	–	–	–	–	32 µM (active)	–
CCOC(=O)C(Cl)Cc1cc(-n2nc(C)n(C(F)F)c2=O)c(F)cc1Cl (centres undefined)	–	inactive	inactive	39.8 µM (active)	inactive	inactive	inactive	inactive	inactive	inactive	–	–	–	–	–	–	–	–	–
CCON=C(CC)C1=C(O)CC(c2c(C)cc(C)cc2C)CC1=O (centres undefined)	–	inactive	inactive	34.9 µM (active)	inactive	inactive	inactive	inactive	inactive	inactive	–	–	–	–	–	–	–	–	–
C=CCC1=C(C)[C@@H](OC(=O)[C@@H]2[C@@H](C=C(C)C)C2(C)C)CC1=O	5.59 µM (active)	–	inactive	0.965 µM (active)	inactive	inactive	inactive	inactive	inactive	inactive	–	–	–	–	–	–	–	–	–
COC(=O)N(OC)c1ccccc1COc1ccn(-c2ccc(Cl)cc2)n1	1.67 µM (active)	–	inactive	1.28 µM (active)	–	inactive	inactive	inactive	inactive	inactive	–	–	2.2 µM (active)	–	–	–	–	–	–
CC1=C(C(=O)Nc2ccccc2)SCCO1	–	–	inactive	40.4 µM (active)	inactive	inactive	inactive	inactive	inactive	inactive	–	–	–	–	–	–	–	–	–
